# Measured values published in PubChem BioAssay (Tox21).
# Where “and” joins values, the source holds several entries; their conditions need not be identical. Identical values can stand only once. Unmarked numbers belong to inactive results. Inconclusive results are not listed. Where a call stands in place of a potency, no number is given. Calls of active or inactive are those of the source. Calls come from the whole dose curve; as a rule, active = well fitted curve in the direction sought with a large enough effect in the repeat runs; inconclusive = weak or mixed curves; inactive = no such curve, though single readings can be large; an effect the other way counts as inactive or inconclusive.
# Assays:
# [1] = Human pregnane X receptor (PXR) small molecule agonists, qHTS cell viability counter screen (AID 1346977); note: nearly all actives have a fitted effect of over 50% in size
# Method in brief: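 Readout is CellTiter-Fluor fluorescence from PXR-Luc HepG2 cells. Plated cells rested 5hr, then were treated with compounds for 24hr at 37C and 5% CO2, with reagent present during the last hour.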
# [2] = Caspase-3/7 induction in CHO-K1 cells by small molecules, qHTS assay (AID 1346980); note: nearly all actives have a fitted effect of over 15% in size
# Method in brief: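 Wild-type CHO-K1 cells exposed to compounds for 17hr at 37 C, 5% CO2. Caspase-3/7 activity then measured by Caspase-Glo 3/7 luminescence after 30min at room temperature.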
# [3] = Caspase-3/7 induction in HepG2 cells by small molecules, qHTS cell viability counter screen (AID 1346981); note: series mostly up to about 92 µM; nearly all actives have a fitted effect of over 30% in size
# Method in brief: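 Steps: seed 2,000 HepG2 cells per well; incubate 5 hr at 37 C; pin-add compounds in DMSO; incubate 16 hr; add CellTiter-Fluor; after 1 hr at 37 C and 5% CO2, read fluorescence.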
# [4] = target: Nuclear receptor subfamily 1 group I member 2 (Homo sapiens) (UniProt O75469); test: Human pregnane X receptor (PXR) small molecule agonists, qHTS assay (AID 1346982); note: nearly all actives have a fitted effect of over 35% in size; note: potency is the fitted concentration of half-maximal effect
# Method in brief: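 Agonist mode qHTS: PXR-Luc HepG2 cells plated 5 hr before DMSO-dissolved compounds were pinned in, cultured 24 hr at 37 C, 5% CO2; ONE-Glo luminescence readout.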
# [5] = target: Nuclear receptor subfamily 1 group I member 2 (Rattus norvegicus) (UniProt Q9R1A7); test: Rat pregnane X receptor (rPXR) activation by small molecules, qHTS assay (AID 1346983); details: rPXR luciferase reporter cells, One-Glo luminescence, 24 h; max activation: active compounds read high; note: nearly all actives have a fitted effect of over 20% in size
# Method in brief: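 Cell-based rPXR activation assay: rPXR cells, 2,000 per well, rested 5hr at 37 C, then exposed to compounds in DMSO for 24 hr at 37 C. Luciferase activity read by One-Glo luminescence after 30 min at room temperature.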
# [6] = target: Nuclear receptor subfamily 1 group I member 2 (Homo sapiens) (UniProt O75469); test: CYP3A4 induction through human pregnane X receptor (PXR) by small molecules, qHTS assay (AID 1346984); note: nearly all actives have a fitted effect of over 40% in size; note: potency is the fitted concentration of half-maximal effect
# Method in brief: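 Steps: seed DPX-2 cells, 5 hr at 37C; pin-transfer compounds; 24 hr at 37C; add Luciferin-IPA (3uM final), 3 hr at 37C; add One-Glo, 30 min RT; read luminescence.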
# [7] = target: Cytochrome P450 2D6 (Homo sapiens) (UniProt P10635); test: Cytochrome P450 Family 2 Subfamily D Member 6 (CYP2D6) small molecule antagonists: luciferase reporter qHTS assay (AID 1671196); note: nearly all actives have a fitted effect of over 50% in size; note: potency is the fitted concentration of half-maximal effect
# Method in brief: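 P450-Glo format: CYP2D6 converts a proluciferin substrate to luciferin in an NADPH-driven reaction lasting 1 h at room temperature. Light output, proportional to CYP2D6 activity, reflects interference by test chemicals.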
# [8] = Caspase-3/7 induction in HepG2 cells by small molecules, qHTS assay (AID 1346978); note: nearly all actives have a fitted effect of over 15% in size
# Method in brief: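 Wild-type HepG2 cells, 2,000/well, settled 5 hr at 37 C and 5% CO2, then compound-treated for 17 hr; caspase-3/7 activity read by luminescent Caspase-Glo 3/7 after 30 min at room temperature.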
# [9] = Caspase-3/7 induction in CHO-K1 cells by small molecules, qHTS cell viability counter screen (AID 1346979); note: nearly all actives have a fitted effect of over 35% in size
# Method in brief: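 To flag cytotoxic compounds, treated CHO-K1 wild-type cells were given CellTiter-Fluor at 16hr and read fluorescently after 1hr at 37C; the caspase-3/7 luminescence was measured in these same wells.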
# [10] = target: Nuclear receptor subfamily 1 group I member 2 (Homo sapiens) (UniProt O75469); test: Human pregnane X receptor (PXR) activation by small molecules, qHTS assay (AID 1346985); note: nearly all actives have a fitted effect of over 40% in size
# Method in brief: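 DPX-2 cells (HepG2 co-transfected with a PXR response element and a CYP3A4-promoter luciferase construct) were seeded at 2,000 per well, rested 5 hr at 37C, then exposed to DMSO-dissolved compounds for 24 hr. Activation was read as luciferase luminescence.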
# Sequence of Nuclear receptor subfamily 1 group I member 2 (Homo sapiens) (O75469 whole entry, looked up): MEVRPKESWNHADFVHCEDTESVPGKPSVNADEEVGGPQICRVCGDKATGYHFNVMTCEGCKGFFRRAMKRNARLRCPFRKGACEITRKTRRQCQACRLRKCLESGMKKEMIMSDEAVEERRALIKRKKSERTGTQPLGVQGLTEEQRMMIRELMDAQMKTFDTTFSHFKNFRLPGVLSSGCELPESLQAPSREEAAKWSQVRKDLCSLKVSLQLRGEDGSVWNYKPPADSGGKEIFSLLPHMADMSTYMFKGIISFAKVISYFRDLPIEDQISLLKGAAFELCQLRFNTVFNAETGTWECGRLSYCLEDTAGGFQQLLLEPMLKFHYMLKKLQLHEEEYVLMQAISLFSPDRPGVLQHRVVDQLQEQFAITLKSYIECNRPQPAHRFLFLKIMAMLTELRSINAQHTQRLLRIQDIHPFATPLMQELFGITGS
# Sequence of Nuclear receptor subfamily 1 group I member 2 (Rattus norvegicus) (Q9R1A7 whole entry, looked up): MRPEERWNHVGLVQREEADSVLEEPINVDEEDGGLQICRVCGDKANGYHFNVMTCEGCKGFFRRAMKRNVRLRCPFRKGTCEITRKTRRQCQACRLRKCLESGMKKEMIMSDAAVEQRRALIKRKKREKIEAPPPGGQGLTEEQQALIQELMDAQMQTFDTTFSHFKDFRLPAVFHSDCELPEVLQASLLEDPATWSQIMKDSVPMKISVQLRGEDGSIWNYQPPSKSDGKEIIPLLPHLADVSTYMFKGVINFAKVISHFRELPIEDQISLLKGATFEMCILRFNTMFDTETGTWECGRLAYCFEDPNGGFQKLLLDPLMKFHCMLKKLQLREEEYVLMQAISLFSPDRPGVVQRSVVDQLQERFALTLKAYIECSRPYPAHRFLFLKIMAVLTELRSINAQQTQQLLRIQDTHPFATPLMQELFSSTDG
# Sequence of Cytochrome P450 2D6 (Homo sapiens) (P10635 whole entry, looked up): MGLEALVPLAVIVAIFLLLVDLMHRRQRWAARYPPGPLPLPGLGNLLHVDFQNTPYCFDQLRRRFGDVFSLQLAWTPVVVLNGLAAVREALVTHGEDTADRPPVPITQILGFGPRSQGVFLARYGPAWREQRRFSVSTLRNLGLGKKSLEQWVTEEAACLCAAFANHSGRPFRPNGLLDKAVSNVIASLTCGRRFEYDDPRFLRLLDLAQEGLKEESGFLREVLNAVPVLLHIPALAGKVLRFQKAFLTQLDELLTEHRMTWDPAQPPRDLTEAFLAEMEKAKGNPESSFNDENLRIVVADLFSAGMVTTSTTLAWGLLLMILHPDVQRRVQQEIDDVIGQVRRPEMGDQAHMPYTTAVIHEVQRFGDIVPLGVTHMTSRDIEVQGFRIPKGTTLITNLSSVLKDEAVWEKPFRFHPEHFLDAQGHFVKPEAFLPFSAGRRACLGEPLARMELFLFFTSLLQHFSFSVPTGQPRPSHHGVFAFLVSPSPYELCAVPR
structure (smiles),measurement,setting,value
NC(=S)N/N=C/c1cccnc1,Potency,[1],inactive
same,Potency,[2],inactive
same,Potency,[3],inactive
same,Potency,[4],inactive
same,max activation,[5],-5.63%
same,Potency,[6],inactive
same,Potency,[7],inactive
CN(C)CC/C=C1\c2ccccc2COc2ccccc21,outcome,[8],inactive
same,Potency,[9],inactive
same,Potency,[2],inactive
same,Potency,[3],inactive
CN(C)CC[C@@H](c1ccc(Br)cc1)c1ccccn1,Potency,[9],inactive
same,Potency,[3],inactive
same,Potency,[4],inactive
same,max activation,[5],-1.37%
same,Potency,[7],3.89 µM (active)
O=C(CCN1CCN2CCCC2C1)N1c2ccccc2Sc2ccc(Cl)cc21 (stereo not drawn),caspase-3/7 activation,[2],0.894% [at 19 µM]
same,max activation,[5],3.92%
same,Potency,[6],12.6 µM (active)
COc1ccc(OC)c(OC)c1,Potency,[1],inactive
same,Potency,[2],inactive
same,Potency,[3],inactive
same,Potency,[4],inactive
same,Potency,[7],inactive
CCN(CC)CCNC(C(=O)OCCC(C)C)c1ccccc1 (stereo not drawn),Potency,[9],inactive
same,Potency,[2],inactive
same,Potency,[3],inactive
same,max activation,[5],-0.588%
CNCC[C@@H](Oc1ccccc1C)c1ccccc1,outcome,[8],inactive
same,Potency,[9],inactive
same,Potency,[2],inactive
same,Potency,[3],inactive
same,Potency,[4],inactive
CC[C@H](C)[C@@H](C(=O)O)n1sc2ccccc2c1=O,Potency,[1],inactive
same,Potency,[3],inactive
same,Potency,[4],inactive
O=C(Nc1ccccc1)OCC(CN1CCCCC1)OC(=O)Nc1ccccc1 (stereo not drawn),outcome,[8],inactive
same,Potency,[2],inactive
same,Potency,[3],inactive
same,Potency,[4],2.37 µM (active)
same,max activation,[5],0.646%
same,Potency,[6],10 µM (active)
same,Potency,[7],0.436 µM (active)
Cn1sccc1=O,Potency,[1],inactive
same,Potency,[2],inactive
same,Potency,[3],inactive
same,Potency,[4],30.6 µM (active) and 61.1 µM (active)
same,Potency,[7],inactive
c1ccc(OCc2ccc(CCCN3CCOCC3)cc2)cc1,outcome,[8],inactive
same,Potency,[2],inactive
same,Potency,[3],inactive
same,Potency,[4],2.37 µM (active)
same,Potency,[6],inactive
same,Potency,[7],15.5 µM (active)
CC(Cc1cccc(C(F)(F)F)c1)NCCOC(=O)c1ccccc1 (stereo not drawn),Potency,[2],inactive
same,Potency,[3],inactive
same,Potency,[4],inactive
same,max activation,[5],-0.287%
same,Potency,[6],inactive
same,Potency,[7],0.0977 µM (active)
O=C(/C=C/c1ccc(O)c(O)c1)O[C@@H]1C[C@](O)(C(=O)O)C[C@@H](O)[C@H]1O,outcome,[8],inactive
same,Potency,[2],inactive
same,Potency,[3],inactive
same,Potency,[4],inactive
same,Potency,[7],inactive
C[Si](C)O[Si](C)(C)O[Si](C)(C)O[Si](C)C,Potency,[1],inactive
same,Potency,[2],inactive
same,Potency,[3],inactive
same,Potency,[4],inactive
same,Potency,[7],inactive
CC(C)(C)C(=O)OCOP(=O)(COCCn1cnc2c(N)ncnc21)OCOC(=O)C(C)(C)C,Potency,[3],inactive
same,Potency,[4],11.9 µM (active)
same,max activation,[5],-2.44%
same,Potency,[6],inactive
same,Potency,[10],inactive
same,Potency,[7],inactive
O=C=NC1CCC(CC2CCC(N=C=O)CC2)CC1 (stereo not drawn),outcome,[8],inactive
same,Potency,[9],inactive
